Screens from PubChem BioAssay.
The sample as a whole holds a higher share of hits than the screen did.
Pf Dd2 inh = qHTS Primary assay for Inhibitors of Plasmodium falciparum Dd2 growth in vitro. P. falciparum Dd2 growth, SYBR Green, 72 h. Potency, µM (highest dose often 28.9 µM), for the others: at the top dose activity, negative = inhibition, most hits filed as inhibitors. 4.3% of 120,000 active; active = well fitted inhibition curve with a large enough effect;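 also: plate controls were DMSO vehicle for no effect and reference drug for full effect; nearly all actives have a fitted effect of over 65% in size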
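Readout: SYBR Green fluorescence, 485 nm excitation, 535 nm emission, after ~16 h lysis at 37C. Before that, Dd2-infected red cells (2.5% hematocrit) grew 72 h with compound, 29 uM top final concentration.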
Numbers without * were called inactive; i = inactive; [ ] = dose if it differs, or a comment. Potency is read from the fitted curve at half-maximal effect.

SMILES	Pf Dd2 inh
O=C(Nc1ccc2c(N3CCCC3)ncnc2c1)c1ccc(Cl)cc1	2.8µM*
COc1ccc(C(=O)NC2CCN(c3cc(-c4ccc(F)cc4)[nH]n3)C2)c(C)c1 (stereo unspecified)	i
CC(=O)Nc1ccc(-c2nnc3n2CCCC3)cc1	25%
O=C(c1ccccc1OCC1CCCN(C(=O)c2n[nH]c3ccccc23)C1)N1CCOCC1 (stereo unspecified)	-23%
Cc1oc(-c2cccc(Cl)c2)nc1CN1CCC(C(=O)NCCCN2CCN(c3ccccc3F)CC2)CC1	-29%
CCOCCCn1c(=N)c(S(=O)(=O)c2ccc(C)cc2)cc2c(=O)n3cccc(C)c3nc21	-6%
COc1ccc(CCN2C(=O)N(c3ccccc3)C(=O)C2CC(=O)Nc2ccccc2)cc1 (stereo unspecified)	i
Cc1n[nH]c(C)c1S(=O)(=O)N(CC(=O)NC(C)c1ccccc1)c1ccc(C(C)C)cc1 (stereo unspecified)	-16%
O=C(CCCn1cncn1)N[C@H]1CCOC[C@H]1C1CCOCC1	1%
CCc1nc2c(c(-c3ccc(OC)cc3)n1)CCN(Cc1ccsc1)CC2	-27%
Cc1ccc(-c2cn3c(n2)CO[C@@H](CNC(C)C)C3)cc1	-2%[44.1 µM]
CC(C)c1ccc(-n2cc(CN3CCCC(O)(CN(C)C)C3)cn2)cc1 (stereo unspecified)	6.3µM*
O=C(NC1CCCCC1)N1CC(c2nc(CCOCC3CC3)no2)C1	-5%
Cc1cccc(C(=O)NCc2nnc3cc(-c4nc(C(C)C)no4)ccn23)c1	10µM*
CCC(C)NC(=O)CC1=CSC2=NC(C)=C(C(=O)OC)C(c3cccc([N+](=O)[O-])c3)N12 (stereo unspecified)	-20%
Cc1cc(C(=O)NCC(=O)N2CCCCCCNC(=O)CC2c2ccccc2)n(C)n1 (stereo unspecified)	8%
Cc1cc(C)c2c(C(=O)N(C)Cc3nc(C)no3)cc(C)nc2c1	-15%
COc1ccc(Cn2c(SCc3ccc(C(=O)NC4CCCC4)cc3)nc3ccncc32)cc1	-13%
O=C(c1ccc2cc[nH]c2c1)N1CCC(Cc2nncn2CC2CC2)C1 (stereo unspecified)	i
COc1ccccc1C(=O)N1CCc2nc(C(C)C)nc(-c3ccc(Cl)cc3)c2CC1	-28%
COc1ccccc1OC(C)C(=O)NCC1(N2CCOCC2)CCCCC1 (stereo unspecified)	i
COc1ccc2cc1Nc1ccc(cc1)C[C@H](NCc1ccc(O)cc1)C(=O)N(C)[C@H](C(=O)NCCOc1ccccc1)C2	2.5µM*
c1ccc(CN2Cc3[nH]cnc3C[C@H]2c2nc(-c3ccccc3)no2)cc1	13µM*
CN1Cc2cccn2CC1CNC(=O)c1ccccc1 (stereo unspecified)	11µM*
CC(C)(C)OC(=O)N1CCC(c2c(C(=O)N3CCN(c4ccccn4)CC3)cnn2-c2ccc(F)cc2)CC1	-5%
SMILES	Pf Dd2 inh
C=CCn1cc2c3c(cccc31)[C@H](CC(C)C)N[C@H](C(=O)NC1CCC1)C2	13µM*
O=C(c1ccc(=O)[nH]c1)N1C[C@@H](COCC2CC2)[C@H](c2ccncc2)C1	14%
CCOc1ccccc1NC(=O)CSc1nc2cc(OC)c(OC)cc2c2nc(-c3ccccc3)nn12	-1%
O=C(NCCc1ccccn1)c1ccc(OC2CCNCC2)nc1	-8%
CCCCCC(=O)Nc1nc2c(s1)C[C@@H]1[C@](C)(CO)[C@H](O)CC[C@@]1(C)[C@@H]2CC(=O)N(C)Cc1ccccc1	i
Cc1ccc(Br)c(C(=O)NCc2ccnc3[nH]ccc23)c1	-2%
CC(C)(C)c1ccc(-c2cc(C[C@H]3CNCC[C@H]3CC(=O)N3CCC(n4c(=O)[nH]c5ccccc54)CC3)no2)cc1	6.3µM*
CCOc1ccc(-n2c(SCC(=O)Nc3cc(C)on3)nc3c([nH]c4ccccc43)c2=O)cc1	i
c1ccc(CN2CCC[C@H]2c2nc(-c3ccnc(N4CCOCC4)c3)no2)cc1	13µM*
COc1ccc(CCCN2C(=O)O[C@@H]3CN(c4cc(OC)ncn4)C[C@@H]32)cc1	-8%
CCN(CC)CCCNC(=O)Cc1ccc(NC(=O)N2CCCCc3ccccc32)cc1	17%
Cc1ccc(NC(=O)Nc2csc3c2CCCC3)c(C)c1	i[5.79 µM]
O=C(c1ccc2c(c1)OCO2)N1CCC2(CC1)CC(c1ccccc1)=NO2	-24%
COc1ccc(CN2CC3(COCC2=O)CN(c2ccc(C(F)(F)F)cn2)C3)cc1F	i
CCc1cccc(NC(=O)c2cc3c(=O)n(Cc4ccccc4)ccc3nc2C)c1	-2%
Cc1cc(N2CCN(CC3CCCCC3)C(CCO)C2)nc(N)n1 (stereo unspecified)	-28%
COc1ncccc1-c1nc(-c2c(C)noc2C)cc2c1cc(C)n2C	i
COC(=O)[C@@H](C)NC(=O)[C@H]1CN(S(=O)(=O)c2ccccc2)CCN1C(=O)N1CCOCC1	5%
COc1cccc(CN2CCN3C(=O)N(Cc4ccccn4)C[C@H]3C2)c1	-4%[44.1 µM]
O=C(CC1=CCCCC1)N1CCc2nn(CC3CC3)c(=O)n2CC1	14%
CN1CCN(C(=O)c2cc3n(n2)CC(c2ccc(Br)cc2)OC3)CC1 (stereo unspecified)	i
Cn1ncc(N2CCCC(CC(=O)NCCC3=CCCCC3)C2)cc1=O (stereo unspecified)	-3%
COc1ccc(-c2ccc3nnc(CNC(=O)COc4cccc(C)c4)n3n2)cc1	-6%
CCOc1ccccc1C1NC(=O)N(CC(=O)NCc2cccc(OC)c2)C2=C1C(=O)OC2 (stereo unspecified)	i
COc1ccc(Cl)cc1CN(C)c1cc(C2CC(N)C2)ncn1 (stereo unspecified)	10µM*
